Data reported in PubChem BioAssay AID761 (NMMLSC, 2007).
Out of some 190,000 compounds screened, about 400 (0.21%) were called active. Inconclusive results (about 2%) are left out. For the sample, actives were picked, then their nearest neighbours and some compounds at random. Values without a mark were called inactive.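 Rule for the calls: active = percent activity GTP binding at least 20 points away from the 100% baseline, either down as inhibitor or up as activator; inconclusive = compound flagged as likely green fluorescent from well-wide comparison; inactive = the rest.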

target: Cell division control protein 42 homolog (Homo sapiens) (UniProt P60953); test: modulators of GTP binding to wildtype Cdc42, primary screen, biochemical, multiplex bead flow cytometry, Bodipy-GTP (AID 761); conditions: GST-Cdc42 beads, at 10 µM, actives lie on both sides;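 note: median bead fluorescence of bound Bodipy-FL-GTP at 100 nM; 0% = excess unlabeled GTP control and 100% = no compound control; below 100% means less GTP binding so inhibitor and above means activator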
Sequence (P60953 whole entry, looked up): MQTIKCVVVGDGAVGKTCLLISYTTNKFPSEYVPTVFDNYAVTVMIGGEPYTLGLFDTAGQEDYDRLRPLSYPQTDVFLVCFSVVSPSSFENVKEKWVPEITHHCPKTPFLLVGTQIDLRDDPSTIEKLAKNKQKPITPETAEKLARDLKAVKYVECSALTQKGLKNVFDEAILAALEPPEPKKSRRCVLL

| Structure (SMILES) | percent activity (GTP binding) |
| --- | --- |
| C=CCn1c(-c2sc(-c3ccccc3)nc2C)n[nH]c1=S | 90% |
| CC(=O)Nc1nc(N(C)C)nc(N(C)C)n1 | 97% |
| Cc1cccc(NC(=O)CSc2nc3[nH]ncc3c(=O)[nH]2)c1 | 97% |
| O=C(Cc1ccc(F)cc1)N/N=C/c1ccc2c(c1)OCO2 | 97% |
| Cc1c(C(N)=O)sc2ncn(CCOc3ccccc3)c(=O)c12 | 89% |
| CN(CCOc1ccccc1)Cc1nc2cc(Cl)ccc2c(=O)[nH]1 | 93% |
| Cc1cc(C)cc(NC(=O)Cn2cnc3c(nnn3Cc3ccc(F)cc3)c2=O)c1 | 93% |
| CCCSc1nc2[nH]ncc2c(=O)[nH]1 | 100% |
| CC(=O)NCCc1nc2cc(NC(=O)c3ccccc3)ccc2n1C | 102% |
| Nc1[nH]c(=S)nc2nc(-c3ccccc3)c(-c3ccccc3)nc12 | 78% (active) |
| Cc1cccc2cc(CN(Cc3ccc4c(c3)OCO4)Cc3nnnn3C3CCCC3)c(=O)[nH]c12 | 94% |
| O=C(Nc1cccnc1)c1ccc(Cl)c([N+](=O)[O-])c1 | 96% |
| C=CCN(CC=C)S(=O)(=O)c1ccc(C(=O)Nc2nc3c(s2)CCc2ccccc2-3)cc1 | 138% [activator] (active) |
| CC(=O)C1=C(C)NC2=C(C(=O)CC(C)(C)C2)C1C (configuration not stated) | 96% |
| CCCCn1c(=O)c(C(C)=O)c(O)c2ccccc21 | 96% |
| Cc1cc(NC(=O)CN2C(=O)NC(C)(CCc3ccccc3)C2=O)no1 (configuration not stated) | 96% |
| COCCN(Cc1nc(-c2ccc(C(F)(F)F)cc2)no1)C(C)C | 94% |
| CCn1nc(C)c(CN2CCN(Cc3ccc(OC)c(C)c3C)C(CCO)C2)c1C (configuration not stated) | 97% |
| COc1ccccc1CN(C)c1nnnn1-c1ccccc1 | 102% |
| Cc1nccc(-c2ccc(-n3c(C)ccc3C)cc2)n1 | 93% |
| CC(=O)Nc1ccc(S(=O)(=O)Nc2ccc(-c3ccc4nnc(C)n4n3)cc2)cc1 | 89% |
| O=C(CSc1ccccc1)Nc1ccc(C(=O)Nc2cccc(O)c2)cc1 | 77% (active) |
| Cc1ccc(/C([O-])=C(/C(=S)NCc2ccco2)[n+]2ccccc2)cc1[N+](=O)[O-] | 95% |
| Cc1ccccc1OCCOc1ccc([N+](=O)[O-])cc1/C=N/n1cnnc1 | 95% |

| Structure (SMILES) | percent activity (GTP binding) |
| --- | --- |
| COC(=O)c1c(NC(=O)CCCC(=O)O)sc2c1CCCCC2 | 97% |
| O=C(CSc1nnnn1-c1ccc(O)cc1)N1N=C(c2ccc3ccccc3c2)CC1c1ccccc1 (configuration not stated) | 98% |
| O=C(CN1CCC(O)(c2ccccc2)CC1)Nc1ccc2c(c1)OCCO2 | 97% |
| O=C(Cc1cccs1)Nc1nnc(C2CC2)s1 | 99% |
| CCCCN(C(=O)COc1ccc(NC(C)=O)cc1)C1CCS(=O)(=O)C1 (configuration not stated) | 96% |
| O=C1Nc2cc(Cl)c(Cl)cc2N(O)N1c1ccccc1Cl | 92% |
| O=[N+]([O-])c1cccc(/C([O-])=C(/C(=S)Nc2ccccc2F)[n+]2ccccc2)c1 | 95% |
| COc1ccccc1NC(=O)C1=C(C)NC(=O)NC1c1ccc(C)s1 (configuration not stated) | 93% |
| CCS(=O)(=O)c1ccc(C(=O)NC)c(Cl)c1Cl | 91% |
| Cc1ccc(C(=O)OC(C)CN2CCOCC2)cc1 (configuration not stated) | 99% |
| CC(=O)c1ccccc1NC(=O)CC1(CC(=O)O)CCCCC1 | 95% |
| OC1CCCN(c2ncnc3c2nnn3Cc2c(F)cccc2Cl)C1 (configuration not stated) | 94% |
| O=C(NN=C1CCC(=NNC(=O)c2cccnc2)CC1)c1cccnc1 | 96% |
| C=CCn1c(CCNC(=O)c2ccccc2F)nnc1SCC(=O)Nc1ccc(OC)cc1 | 96% |
| Cc1ccc(Nc2c(F)c(F)c(F)c(F)c2C(=O)O)c(C)c1 | 134% [activator] (active) |
| CN(C)c1nnnn1-c1ccc(Cl)cc1 | 96% |
| CSc1nsc(SC)c1NC(=O)OC1CCCCC1 | 35% (active) |
| Cc1ccc(N2C(=O)C3CC3C2=O)cc1 (configuration not stated) | 98% |
| CCN(C(=O)COC(=O)/C=C/c1nc2ccccc2s1)C1CCS(=O)(=O)C1 (configuration not stated) | 93% |
| Cc1ccc(Cl)cc1NC(=O)COC(=O)CC(C)(C)C | 90% |
| CSc1ncccc1C(=O)NC1CCCCCC1 | 96% |
| CCOC(=O)C1(Cc2cccc(OC)c2)CCCN(S(=O)(=O)c2cccnc2)C1 (configuration not stated) | 100% |
| Cc1ccc(NC(=S)NC(=O)c2ccc(-c3ccccc3)cc2)c(C)c1 | 99% |
| O=C(CSc1ccccc1)Nc1ccc(NC(=O)c2ccco2)cc1 | 100% |

| Structure (SMILES) | percent activity (GTP binding) |
| --- | --- |
| CC(=O)N/N=C/c1cc2c(cc1[N+](=O)[O-])OCO2 | 97% |
| COC(=O)C1=CN(Cc2ccc(OC)c(OC)c2)C=C(C(=O)OC)C1c1cccs1 | 99% |
| COc1ccc(/C=N/Nc2ncnc3sc4c(c23)CCCC4)cc1O | 73% (active) |
| O=C(CC1Nc2ccccc2NC1=O)Nc1ccccc1NC(=O)CC1Nc2ccccc2NC1=O (configuration not stated) | 99% |
| CC(=O)Nc1ccc(NC(=O)CSc2nnc(COc3ccccc3C)n2CC2CCCO2)cc1 (configuration not stated) | 99% |
| NS(=O)(=O)c1ccc(NC(=O)/C=C/c2ccccc2Cl)cc1 | 97% |
| COc1ccc(Cl)cc1NC(=O)NC(C)C(C)(C)C (configuration not stated) | 101% |
| COc1ccc(NC(=O)CN2C(=O)CSC2=O)cc1 | 98% |
| COc1ccccc1CNC(=O)c1cc(=O)c2ccccc2o1 | 96% |
| COc1ccc(C)cc1NC(=O)Nc1ccccc1SC | 98% |
| O=C(COC(=O)CCc1ccc(S(=O)(=O)N2CCOCC2)cc1)Nc1cccc(Cl)c1 | 97% |
| CCC1CCCCN1C(=O)CSc1nc2c(c(=O)n(C)c(=O)n2C)n1C (configuration not stated) | 98% |
| COC(=O)c1ccc(-n2cnc3ccccc32)nc1 | 95% |
| COc1cc(/C=C/C(=O)OCC(=O)N2CCOCC2)ccc1OCC#N | 97% |
| O=C(NCc1ccco1)C(=O)c1cn(CC(=O)N2CCCCCC2)c2ccccc12 | 94% |
| CCOC(=O)c1ccccc1NC(=O)CSc1nc2ccccc2c(=O)[nH]1 | 92% |
| Nc1ccc(OCC(O)C[n+]2ccc(CCS(=O)(=O)[O-])cc2)cc1 (configuration not stated) | 102% |
| O=C(COc1cc(Cl)c(Cl)cc1Cl)NCCc1ccccn1 | 94% |
| CCOC(=O)N1CCC(=NNC(N)=O)CC1 | 102% |
| CC1(C)CC(=O)CC2(C1)NCC(c1ccccc1Cl)c1c2[nH]c2ccccc12 (configuration not stated) | 96% |
| CCOC(=O)c1ccc(NC2Nc3cc(C)nn3S2)cc1 (configuration not stated) | 95% |
| COC(=O)C(C)N=Cc1ccccc1 (configuration not stated) | 97% |
| CCC(C)(C)NC(=O)C(c1cccc(OC)c1OC)N(CC(C)C)C(=O)CCC(=O)Nc1cc(C)on1 (configuration not stated) | 99% |
| O=C(NNc1cc(Cl)ccc1Cl)c1cccnc1Cl | 97% |

| Structure (SMILES) | percent activity (GTP binding) |
| --- | --- |
| O=C(/C=C/c1ccc(Cl)cc1Cl)c1cccnc1 | 88% |
| CC(C)NC(=S)NN=C1CCCCCCCCCCC1 | 93% |
| O=C(Cn1cnc([N+](=O)[O-])n1)NCCc1ccccc1 | 97% |
| O=S(=O)(NC1CC1)c1ccc2c3c(cccc13)CC2 | 93% |
| CCn1c(-c2cccnc2Cl)nc2cc(C)c(C)cc21 | 99% |
| Cc1ccc(S(=O)(=O)NC(C(=O)N2CCOCCOCCOCCOCC2)c2ccccc2)cc1 (configuration not stated) | 100% |
| O=C(Cc1ccc(F)cc1)N1CCN=C1SCc1cccc([N+](=O)[O-])c1 | 96% |
| Cc1nc(N2CCC(C)CC2)c2c(C)c(C(=O)Nc3cc(F)ccc3C)sc2n1 | 92% |
| CC(/C=N/NC(=O)c1ccncc1)=C\c1ccco1 | 99% |
| CCN(CC)Cc1nc2sc(C)c(C)c2c(=O)[nH]1 | 94% |
| CCOc1ccc(N(CC(=O)NCCc2ccc(OC)cc2)S(C)(=O)=O)cc1 | 100% |
| Cc1ccc(CN2CCN(Cc3ccc4ncccc4c3)CC2CCO)cc1 (configuration not stated) | 94% |
| C=CCC1(CC=C)CCCN1C(=O)CC1C(=O)NCCN1Cc1ccccc1OC (configuration not stated) | 99% |
| Cc1cccc(C(=O)OC(C)CN2CCN(C)CC2)c1 (configuration not stated) | 101% |
| Cc1ccc(C)c(-n2nnnc2SCC(=O)c2c(N)n(C)c(=O)n(C)c2=O)c1 | 93% |
| O=C(NCc1cccs1)c1cc(-c2ccccn2)nc2ccc(Br)cc12 | 98% |
| COc1ccc(CN2CCCC(CNC(=O)c3ccc(F)cc3)C2)cc1OC (configuration not stated) | 97% |
| CCOc1cc2[nH]c(=O)n(Cc3ccc(C(=O)NCCCN4CCCC4=O)cc3)c(=O)c2cc1OCC | 98% |
| CC(C)(C)c1ccc(/C=C2\SC(=O)N=C2N)cc1 | 96% |
| COc1c(F)c(F)c(C(=O)O)c(Nc2ccccc2C)c1F | 100% |
| O=C(CCl)N(Cc1cccc([N+](=O)[O-])c1)c1cccc(Cl)c1 | 96% |
| O=C(/C=C\c1cn(-c2ccccc2)nc1-c1cccs1)N1CCOCC1 | 100% |
| CCC1(CC)NC(=O)N(CC(=O)OCC(=O)NC(=O)c2ccccc2)C1=O | 101% |
| O=C(O)c1n[nH]nc1-c1ccccc1 | 99% |

| Structure (SMILES) | percent activity (GTP binding) |
| --- | --- |
| COc1ccc(CN(C)Cc2nc3cc(OC)c(OC)cc3c(=O)[nH]2)c(OC)c1 | 105% |
| Cc1cc2c(c(=O)n1Cc1ccco1)C(c1ccccc1)C(C#N)=C(N)O2 (configuration not stated) | 103% |
| Cc1ccc(SC(CC(=O)c2ccc(C(C)(C)C)cc2)C(=O)O)cc1 (configuration not stated) | 77% (active) |
| O=C(c1ccc(OC2CCN(Cc3ccccn3)CC2)cc1)N1CCCCCC1 | 96% |
| OCCC1CN(Cc2ccccc2-c2ccco2)CCN1Cc1ccsc1 (configuration not stated) | 92% |
| Nc1nc(SCC(=O)N2CCN(S(=O)(=O)c3ccc(Cl)cc3)CC2)n[nH]1 | 100% |
| COc1cccc(-n2nc(C(=O)N3CCN(Cc4ccccc4)CC3)c3ccccc3c2=O)c1 | 96% |
| COc1ccc(NC(=O)c2c(SC)nsc2SC)cc1 | 105% |
| S=C(NC1CCCCC1)NN1CCOCC1 | 99% |
| CCS(=O)(=O)C1=NSC2=NC(=O)/C(=C\c3cc(C)n(-c4cccc(OC)c4)c3C)C(=N)N21 | 93% |
| O=C(COC(=O)C1CCCCC1)Nc1ccc([N+](=O)[O-])cc1 | 96% |
| COc1ccc(CCNC(=O)C(=O)NCc2ccccc2C)cc1OC | 100% |
| NC(N)=Nc1nc2ccc(Br)cc2c(=O)[nH]1 | 93% |
| CC(C)(C)c1ccc(C(=O)CSc2ncn[nH]2)cc1 | 103% |
| Cc1ccccc1CN1C[C@@H]2C[C@@H](c3ccc4nsnc4c3)N3CCC[C@@]23C1=O | 101% |
| CCNC(=O)COc1cc(C)c(Br)c(C)c1 | 105% |
| CCOC(=O)N1CCN(CC(=O)Nc2ccc(F)cc2)CC1 | 96% |
| C=CCO/N=C/C1=C(O)C(C(=O)OC)C(C)(C)CC1=O (configuration not stated) | 108% |
| NC(=O)COc1ccc(NC(=O)c2ccccc2-c2ccccc2)cc1 | 92% |
| Cn1c(N)c(C(=O)COC(=O)/C=C/c2ccc(OC(F)F)cc2)c(=O)n(C)c1=O | 94% |
| CCOC(=O)C(NC(C)=O)C(=O)Nc1ccc(OC)cc1 (configuration not stated) | 93% |
